# According to the supplement of paper PMC6555819:
# Assays:
# Assay in all cases: PBM binding z-score (relative to random genomic background probes); higher = stronger binding; sequences stand for … in GC…GCGATTGACAGCGTAGAATGAAGG
# [1] = test system: RARb homodimer (NR concentration 270 nM)
# Summary of the method: (§1)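 Binding z-scores take random background probes as their reference. They come from custom Agilent 4×180K protein-binding microarrays incubated 1 h with ligand-free nuclear receptor dimers, with antibodies against each partner (one per run) detecting binding. Scanned fluorescence was regression-normalized.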
# [2] = test system: RARg:RXRa (NR concentration 270 nM, RXRa partner concentration 90 nM)
# Summary of the method: as §1
# [3] = test system: RARg homodimer (NR concentration 270 nM)
# Summary of the method: as §1
# [4] = test system: RXRa DBDmut IVT, anti-RXR (DBD mutation: RXRa K156A/R161A, NR concentration 90 nM)
# Summary of the method: as §1
# [5] = test system: RXRa homodimer (NR concentration 180 nM)
# Summary of the method: as §1
# [6] = test system: THRa:RXRa (NR concentration 90 nM, RXRa partner concentration 90 nM)
# Summary of the method: as §1
# [7] = test system: THRa homodimer (NR concentration 90 nM)
# Summary of the method: as §1
# [8] = test system: VDR homodimer (NR concentration 270 nM)
# Summary of the method: as §1
Sequence,PBM binding z-score [1],PBM binding z-score [2],PBM binding z-score [3],PBM binding z-score [4],PBM binding z-score [5],PBM binding z-score [6],PBM binding z-score [7],PBM binding z-score [8]
CCTATTAGTTGACCATAAGGGTAACCGAAGCTCG,1.5,1.01,0.877,0.493,0.639,1.3,1.19,1.2
GCGACTGGGGCATCAGCAGGTTACCTTAACTTAA,0.872,0.268,0.175,0.145,0.259,1.8,2.05,-0.071
TATACAGGGTCAAGGGCCAGAGTACGAATGTCGA,3.62,5.65,5.33,2.14,6.23,3.68,1.08,2.13
ATCTCTAGGTAAGACTCAGTTTAGTGAAGAACGC,0.134,0.228,0.235,0.443,-0.191,0.364,0.619,0.252
TCATATAGGTAATACAGGTGAGAGTCGGCATCTA,0.373,0.339,0.708,1.4,0.681,0.631,0.164,0.172
CCTACTGGGCCATCAGGTCAATGATATCAACGTT,2.67,2.1,2.2,-0.0866,1.31,3.17,2.24,0.718
TTATATAGGTAAAGGTGAAAGTCGAACGATATGA,1.64,1.68,1.27,-0.41,2.15,1.44,-0.395,-0.389
CTATCAAGGTGAACAAGGTCGTTGATTACTATTC,1.7,1.76,1.54,1.5,1.7,3.12,1.85,2.72
CAGCCTAGGTCAGGGCCGGTATAGGAGGAACGTT,2.41,3.04,3.86,-0.785,1.56,1.88,0.2,-0.454
ACTATTAGTTGACTTACGGCAACCGATACGACGC,0.0214,0.528,0.668,0.643,0.39,0.386,-0.0482,-0.179
CCGAGTAGGTTCTGGGGCATTCAGGCAACGGTGA,0.469,-0.508,-0.495,-0.0942,-0.58,0.118,0.0185,0.0206
GCAGACAGGTGAAACGCAGGTAACTCACGGTGGC,-0.171,0.892,0.295,-0.351,0.662,0.832,-0.7,-0.778
ATCGAAAGGTCGAGGTGCGTATAGAGAAAGGGAA,2.47,4.3,4.33,0.96,4.37,1.77,-0.562,0.304
CTACCAAGGAGAACAAGGTCGTTGATTACTATTC,1.14,0.413,0.266,1.2,0.732,1.87,1.05,1.73
TAGCCTAGGTCATGGGCCAGTCTACCACGCGAAC,2.8,4.32,4.43,-0.0274,3.69,2.93,1.09,0.0195
ATAAGTAGGTTACATCCGGGTCATTCAGGCTATG,2.83,3.41,2.17,1.37,3.12,3.72,2.7,3.19
CCTATCAGTTGACCATAAGGGCAACCGAAGCTCG,1.93,1.48,1.03,0.139,0.916,1.98,1.26,0.554

Sequence,PBM binding z-score [1],PBM binding z-score [2],PBM binding z-score [3],PBM binding z-score [4],PBM binding z-score [5],PBM binding z-score [6],PBM binding z-score [7],PBM binding z-score [8]
GCTAGCAGTCCATTTGGGTCACTCAATGACGGGC,1.54,0.428,0.586,0.506,0.617,1.82,0.507,0.912
GGTACAGGGTCAGCTAGAGGCCAGAGTATGGAAA,3.27,6.72,4.84,1.01,4.27,3.07,0.717,1.14
ACTAGCAGGCCAAGTTTGGGTCACTCTAACAAAG,2.06,2.24,1.6,-0.0163,0.429,2.39,1.06,0.209
GCTAGTTGTTCAGTAAAAGGTCACACACCGGTCG,5.07,4.7,4.28,0.628,5.06,3.39,1.77,1.84
CCGACTGGGGCATAAGGTTAACATAAGCCAGCCC,1.89,2.08,1.34,-0.0628,1.45,2.08,1.06,-0.243
TGACAAAGTTCAAAGGTAACGTAAGTATCCACAC,3.83,6.01,5.91,4.38,6.68,3.36,-0.0359,4.23
AGAATGAGGTTATACGTAGATCAGGGAAGAAAGT,1.19,1.88,1.24,1.35,2.23,2.23,0.863,0.864
TCTCGTAGGACACGAAGGTCAGAGCTTTCCAGAG,3.42,2.46,2.96,0.604,1.63,1.98,0.187,0.463
GCTGCTAGGTCAGGTTGGTCAGCTCACGGGTACG,2.66,2.78,3.52,0.658,1.28,1.84,0.901,0.536
GCCTACGGGTCAAAGGTTATAGCATGAATAGAAT,3.15,6.82,4.24,1.55,9.55,3.62,-0.143,1.08
CTCGAAAGGTCCGTTGAGGTGAGTATACGGATAA,0.529,0.513,0.708,0.119,0.313,4.14,0.988,0.885
ATCTCTAGGTAACAAGTTCAGTGACAGAGAGGAC,1.97,1.58,1.52,0.868,0.971,1.49,1.14,2.97
TCTAGTTGGTCAAAGGTCAGACACTCGAAATGCG,4.51,6.12,5.15,1.57,6.68,3.09,1.49,1.89
CCGACTGGGGCATATGGTTACCATAAGCCAGCCC,-0.243,-0.00585,0.046,-0.59,0.109,-1.07,-0.688,-0.752
CAAACCAGGTCAAGGTCAAAGTCGGTTTGTGCCA,5.11,6.13,6.35,3.39,6.52,4.77,4.35,4.97
AGAACGAGGGCACGCAGAGTTGATAGCAGAGTAG,1.68,2.85,2.58,2.14,1.73,1.94,0.33,1.86
CGTCCAAGGTCAATGATAGGTCAGTGAAAGCATT,4.99,7.81,7.06,3.55,6.04,4.03,2.44,2.61
